# Test results published in the antibiotic and cytotoxicity screens of Wong et al. (2023).
# Out of some 39,000 compounds screened, about 1,500 (3.8%) were called active. Shown is part of a subset that was picked to be rich in actives.
# Tested on: HSkMC (human skeletal muscle cells)
# Assay: cytotoxicity call (relative viability < 0.9)
# Conditions: 10 µM
row,SMILES,cytotoxicity call
1,Cn1nc(C2CC2)cc1N,inactive
2,O=C(/C=C/c1ccc(O)c(O)c1)O[C@@H]1C[C@](OC(=O)/C=C/c2ccc(O)c(O)c2)(C(=O)O)C[C@@H](OC(=O)/C=C/c2ccc(O)c(O)c2)[C@H]1O,inactive
3,C[C@@H]1CN([C@@H](C)CO)C(=O)c2cc(NC(=O)Nc3ccc(F)cc3)ccc2O[C@@H](C)CCCCO[C@@H]1CN(C)Cc1ccc2c(c1)OCO2,inactive
4,CC1(C)CC(=O)c2c(C(F)(F)F)nn(-c3ccc(C(N)=O)c(O[C@H]4CC[C@H](N)CC4)c3)c2C1,inactive
5,COc1ccc(S(=O)(=O)Nc2ccc3c(c2)CC(=O)N([C@@H](C)CO)C[C@H](C)[C@@H](CN(C)S(=O)(=O)c2ccc(C)cc2)O3)cc1,inactive
6,C[C@H]1CN([C@@H](C)CO)C(=O)Cc2cc(NC(=O)Nc3ccc(C(F)(F)F)cc3)ccc2O[C@H]1CN(C)C(=O)Nc1ccccc1,active
7,C[C@H](CO)N1C[C@H](C)[C@H](CN(C)S(=O)(=O)c2ccccc2)Oc2ccc(NC(=O)Cc3ccccc3)cc2C1=O,inactive
8,Cc1cccc(S(=O)(=O)N2C[C@H](O)COC[C@H]3O[C@@H](CC(=O)NCCCN4CCOCC4)CC[C@@H]32)c1,inactive
9,C[N+](C)(CCOc1ccccc1)Cc1ccccc1.O=C(O)c1cc2ccccc2c(Br)c1O,inactive
10,C[C@H](CO)N1C[C@H](C)[C@@H](CN(C)C(=O)Nc2ccc3c(c2)OCO3)Oc2ccc(NC(=O)Cn3cnnn3)cc2CC1=O,inactive
11,Cc1ccc(S(=O)(=O)N(C)C[C@H]2Oc3c(NC(=O)Nc4ccc(C(F)(F)F)cc4)cccc3C(=O)N([C@@H](C)CO)C[C@H]2C)cc1,active
12,O=C(C[C@@H]1C[C@@H]2c3cc(NC(=O)C4CCOCC4)ccc3O[C@@H]2[C@H](CO)O1)NCCN1CCCCC1,inactive
13,C[C@@H]1CN([C@@H](C)CO)C(=O)Cc2cc(NS(=O)(=O)c3ccc(F)cc3)ccc2O[C@H]1CN(C)Cc1ccc(-c2ccccc2)cc1,inactive
14,C=CCC[C@@H](Cc1ccc(F)cc1)C(=O)O[C@H](CNC(=O)[C@@H](CC=C)CC(=O)N[C@@H](CO)Cc1ccccc1)c1ccccc1,inactive
15,CNC(=O)CN1CCN2CCN(CC(=O)NC)CC(=O)[O][Gd]([O]C(=O)C2)[O]C(=O)C1,inactive
16,Cc1ccc(S(=O)(=O)N(C)C[C@@H]2OCCCC[C@H](C)Oc3ccc(NC(=O)CCCCCC(=O)Nc4ccccc4N)cc3C(=O)N([C@H](C)CO)C[C@@H]2C)cc1,inactive
17,C=CCN(Cc1ccccc1)C(=O)[C@@H]1N(CCOCCO)C(=O)[C@@H]2[C@H](C(=O)O)[C@@H]3C=C[C@@]21O3,inactive
18,CC(=O)N(C)C[C@H]1Oc2cc(C#CCN(C)C)ccc2S(=O)(=O)N([C@H](C)CO)C[C@H]1C,inactive
19,C[C@@H]1CCCCO[C@@H](CN(C)C(=O)Nc2ccc(F)cc2)[C@@H](C)CN([C@H](C)CO)C(=O)c2cc(NC(=O)CCCN(C)C)ccc2O1,inactive
20,C=CC[C@@H](CC(=O)N[C@H](CO)Cc1ccccc1)C(=O)NCCOC(=O)[C@H](CC=C)CC(=O)OC(C)(C)C,inactive
21,C[C@@H]1CN([C@H](C)CO)C(=O)Cc2cc(NS(=O)(=O)c3cccs3)ccc2O[C@H]1CN(C)Cc1ccc(-c2ccccc2)cc1,inactive
22,CNC(=O)C[C@@H]1CC[C@@H]2[C@H](COC[C@H](O)CN2C(=O)c2ccccn2)O1,inactive
23,O=C(N[C@@H]1CC=CC[C@H](CC(=O)N(CCO)Cc2ccccc2)C(=O)NC[C@H](c2ccccc2)OC1=O)OCC1c2ccccc2-c2ccccc21,inactive

row,SMILES,cytotoxicity call
1,C[C@H](CO)N1C[C@H](C)[C@H](CN(C)Cc2ccc3c(c2)OCO3)Oc2ccc(NC(=O)Nc3ccc(C(F)(F)F)cc3)cc2CC1=O,inactive
2,C[C@@H]1CN([C@H](C)CO)C(=O)c2cc(NC(=O)Nc3cccc4ccccc34)ccc2O[C@@H]1CN(C)C(=O)NC1CCCCC1,inactive
3,Cc1cc(N)n(-c2nc(=O)c(C)c(C)[nH]2)n1,inactive
4,C[C@@H]1CN([C@@H](C)CO)C(=O)c2cc(NC(=O)c3ccncc3)ccc2O[C@@H](C)CCCCO[C@H]1CN(C)C(=O)Nc1ccc2c(c1)OCO2,inactive
5,C[C@@H]1CN([C@@H](C)CO)C(=O)c2cc(NC(=O)Nc3ccc(F)cc3)ccc2O[C@@H]1CN(C)C(=O)Nc1ccc(C(F)(F)F)cc1,active
6,COCCOC(=O)C1=C(C)NC(C)=C(C(=O)OC(C)C)C1c1cccc([N+](=O)[O-])c1 (stereo unspecified),inactive
7,C[C@H](CO)N1C[C@H](C)[C@@H](CN(C)Cc2ccc(-c3ccccc3)cc2)Oc2ccc(NS(=O)(=O)c3cccs3)cc2C1=O,inactive
8,COc1ccc(S(=O)(=O)N(C)C[C@@H]2Oc3ccc(NC(=O)NC(C)C)cc3CC(=O)N([C@H](C)CO)C[C@@H]2C)cc1,inactive
9,CC/C(=C\C(=O)O)c1ccccc1,inactive
10,C[C@@H]1CN([C@@H](C)CO)C(=O)c2cccc(NC(=O)CCCCCC(=O)Nc3ccccc3N)c2O[C@@H]1CN(C)Cc1ccc(Cl)c(Cl)c1,inactive
11,C[C@H]1CN([C@@H](C)CO)C(=O)c2cccc(NC(=O)Nc3ccc(C(F)(F)F)cc3)c2O[C@@H]1CN(C)C(=O)Nc1ccc(C(F)(F)F)cc1,active
12,COc1ccc(S(=O)(=O)N(C)C[C@H]2Oc3c(NC(=O)Nc4c(C)noc4C)cccc3C(=O)N([C@@H](C)CO)C[C@@H]2C)cc1,inactive
13,C[C@H](CO)N1C[C@H](C)[C@H](CN(C)Cc2ccc(Cl)c(Cl)c2)Oc2ccc(NS(=O)(=O)c3ccccc3)cc2CC1=O,inactive
14,C[C@@H]1CN([C@@H](C)CO)S(=O)(=O)c2ccc(-c3cccnc3)cc2O[C@H]1CN(C)CC1CCOCC1,inactive
15,C[C@H]1CN([C@@H](C)CO)C(=O)c2cccc(NC(=O)Nc3ccc(C(F)(F)F)cc3)c2O[C@@H]1CN(C)CC1CCCCC1,active
16,COc1ccc2c3c([nH]c2c1)[C@@H](CO)N(C[C@]13CCN(CC1)C(=O)Nc1ccccc1)C(=O)Nc1ccc(cc1)F,inactive
17,CCCN(C)C[C@@H]1OCCCC[C@H](C)Oc2ccc(NC(=O)Nc3ccc(C(F)(F)F)cc3)cc2C(=O)N([C@@H](C)CO)C[C@@H]1C,active
18,C[C@@H]1CCCCO[C@@H](CN(C)C(=O)Nc2cccc3ccccc23)[C@H](C)CN([C@H](C)CO)C(=O)c2cc(NC(=O)Nc3ccc(C(F)(F)F)cc3)ccc2O1,inactive
19,C[C@@H]1CCCCO[C@H](CN(C)CC2CCCCC2)[C@@H](C)CN([C@H](C)CO)C(=O)c2cc(NC(=O)Nc3ccc(C(F)(F)F)cc3)ccc2O1,active
20,Cn1cnc(S(=O)(=O)N2C[C@@H](O)COC[C@H]3O[C@H](CC(=O)N4CCN(c5ccccc5)CC4)CC[C@@H]32)c1,inactive
21,C[C@H]1CN([C@@H](C)CO)C(=O)Cc2cc(NS(=O)(=O)c3ccc(F)cc3)ccc2O[C@@H]1CN(C)Cc1ccc(Cl)c(Cl)c1,inactive
22,C[C@H](CO)N1C[C@H](C)[C@H](CN(C)Cc2ccc(C(F)(F)F)cc2)Oc2c(NS(=O)(=O)c3ccc(Cl)cc3)cccc2C1=O,active
23,C[C@H](CO)N1C[C@H](C)[C@H](CN(C)CC2CCCCC2)Oc2ccc(NC(=O)Nc3cccc4ccccc34)cc2CC1=O,inactive
